Measurements reported in ChEMBL document CHEMBL4513216, “Probing the Open Global Health Chemical Diversity Library for Multistage-Active Starting Points for Next-Generation Antimalarials” (ACS Infect Dis, 2020).
In all, about 65,000 compounds went through this assay and about 2,100 (3.2%) showed an effect of 50% or more. The median lay at about -52%. The list comes from a sample in which strong results are over-represented; it also holds similar structures and randomly drawn compounds.

The compounds below were run on Plasmodium falciparum (assay: Screen against P. falciparum Asexual Blood Stage (ABS), at 5uM). Conditions: tested at 5 uM.
Assay type: functional, Dd2

| SMILES | INHIBITION |
| --- | --- |
| COc1cc(Cl)cc(CN2CCCC(N3CCOCC3)C2)c1OC (configuration not stated) | -126% |
| CC(=O)N1CC2C[C@]2(NC(=O)c2ccco2)C1 (some centres not stated) | 50.3% |
| CC(NC1CCN(CCS(C)(=O)=O)CC1)c1cnn(C(C)C)c1 (configuration not stated) | -83.1% |
| Cc1cnn(CCNCC(O)COc2cc(Cl)ccc2Cl)c1 (configuration not stated) | 58% |
| CC(C)(C(=O)NCC(N)=O)c1ccccc1F | -60.2% |
| CN1[C@@H]2CC[C@H]1CN(c1nc(-c3ccncc3)nc3c1cnn3C)CC2 | -86.6% |
| O=C(O)Cn1nc(C2CC2)c2c(-c3cccs3)ccnc21 | -7.45% |
| c1coc(-c2nnc(CN3CCCC(CN4CCCCCC4)C3)o2)c1 (configuration not stated) | -67.1% |
| CCOCc1nc2c(c(N(C)Cc3nonc3C)n1)CCNCC2 | 47.4% |
| Cc1ccc(S(=O)(=O)N2CCC(S(=O)(=O)c3nncn3C)CC2)cc1C | -31.9% |
| CN(C)c1ccc(C(=O)N(CCO)CC2CC2)c(F)c1 | -93.3% |
| Cc1nccc(N[C@H]2CN(CC(C)(C)N3CCOCC3)C[C@@H]2C2CC2)n1 | 63.5% |
| N#Cc1cccc(CN2C(=O)C3(CCNCC3)Nc3ccccc32)c1 | 67.9% |
| COc1ncccc1CNCc1c(C(C)C)nn(C)c1OC | -29.9% |
| O=C(c1cccc(Cl)c1)N1CC[C@H]2[C@H]1CCN2CC1CC1 | -55.8% |
| CC1c2ncc(CN3CCN(C)CC3)n2CCN1Cc1ccccn1 (configuration not stated) | -124% |

| SMILES | INHIBITION |
| --- | --- |
| Cc1ccc(C(=O)NC(CN2CCCC2=O)c2ccccc2)cn1 (configuration not stated) | -81.3% |
| c1ccc(-c2cc(CNCCN3CCCC3)c3nnnn3c2)cc1 | -1.88% |
| O=C(c1csc(I)c1)N1CCc2c(ncn2C2CC2)C1 | -41.85% |
| O=C(O)c1ccc(CC2CCN(Cc3ccc(-c4cc[nH]n4)o3)C2)cc1 (configuration not stated) | -200% |
| O=C(Nc1cnn(COc2ccc(F)cc2Cl)c1)C1CC1 | 67.2% |
| Cc1[nH]/c(=N\C(=O)c2csc(NCC(C)C)n2)sc1C | -31.9% |
| CCn1cc(NC(=O)CCc2ccc3c(c2)OCCCO3)cn1 | -127% |
| CN1CCCN(C(=O)NCc2ccccc2Cn2cncn2)CC1 | -93.1% |
| COCc1nn(C)c2c1CN(Cc1cnn(C)c1)CC2 | -6.19% |
| O=c1occ(CN2CCCCCC2)c(O)c1CN1CCOCC1 | -36% |
| CC(CNC(=O)c1ccc(Cl)cc1F)N1CCN(C)CC1 (configuration not stated) | 64.1% |
| c1ncc2c(n1)CN(Cc1nc(-c3ccsc3)no1)CC2 | -41.7% |
| N#Cc1cccc(OCCN2CCCC2C(=O)NCC(F)(F)F)c1 (configuration not stated) | 1.9% |
| CN(Cc1cccnc1)C1CCCN(Cc2noc(C3CC3)n2)C1 (configuration not stated) | 52.6% |
| CC(C)CC(NCc1ccsc1)c1ccccn1 (configuration not stated) | 60% |
| CC(C)c1nc(N2CCC(N3CCSCC3)CC2)c2cnn(C)c2n1 | -57% |
